Laboratory results taken from the supplement of paper PMC10646978.
± gives the standard deviation.

Tests used:
Conditions in all cases: modulator concentration 10 µM
[1] = test system: RAW-Dual (murine macrophage reporter line); experiment: NF-kB reporter (SEAP) activity fold change vs agonist alone; higher = enhanced NF-kB activity
Summary of the method: (§1)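 Compound reached 10 μM final in each well by pin transfer, onto RAW-Dual murine macrophage reporter cells seeded at 50 000 per well in 384-well plates. After 1 hour at 37 °C, the cells were stimulated overnight with a PRR agonist. SEAP in the supernatant was read with QUANTI-Blue at 620 nm absorbance for NF-κB, and Lucia luciferase was read with QUANTI-Luc luminescence for IRF. Each signal was turned into fold change against the mean agonist-only control on the same plate, and two replicate plates were averaged with propagated errors.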

[2] = test system: RAW-Dual (murine macrophage reporter line); experiment: IRF reporter (Lucia luciferase) activity fold change vs agonist alone; higher = enhanced IRF activity
Summary of the method: as §1

[3] = test system: RAW-Dual (murine macrophage reporter line); experiment: viability score (confluency relative to resting cells, overnight) (fraction); higher = more viable, active = viable (0.7 or more)
Summary of the method: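 Overnight exposure to 10 μM final compound was carried out on RAW-Dual macrophages in 384-well plates. IncuCyte software generated two confluency masks over all wells imaged with IncuCyte. The viability score gives confluency in relation to resting cells. A compound met the cutoff if each mask exceeded 70% of resting cells.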

[4] = agonist: CpG ODN 1826 0.5 ug/mL

Compound	NF-kB reporter [1, 4]	NF-kB reporter ([1]; agonist: LPS 0.1 ug/mL)	NF-kB reporter ([1]; agonist: MPLA […])	IRF reporter ([2]; agonist: 3'3'-cGAMP 10 ug/mL)	IRF reporter ([2]; agonist: LPS 0.1 ug/mL)	IRF reporter ([2]; agonist: MPLA […])	viability score [3]
O=C(O)CCCNC(=O)c1cccc([N+](=O)[O-])c1	1.06 ± 0.14	1.11 ± 0.082	0.983 ± 0.036	0.986 ± 0.14	1.11 ± 0.11	1.05 ± 0.19	1 (active)
O=c1c(O)c(-c2ccc(O)cc2O)oc2cc(O)cc(O)c12	1.03 ± 0.28	1.1 ± 0.066	1.01 ± 0.085	0.739 ± 0.027	1.11 ± 0.21	1.14 ± 0.14	1 (active)
NC(=O)NO	1.31 ± 0.18	1.21 ± 0.29	0.96 ± 0.057	0.905 ± 0.028	1.44 ± 0.26	1.09 ± 0.084	1 (active)
C#Cc1cccc(Nc2ncnc3cc(OCCOC)c(OCCOC)cc23)c1.Cl	0.511 ± 0.11	0.348 ± 0.047	0.233 ± 0.014	0.292 ± 0.03	0.143 ± 0.039	0.0986 ± 0.027	0.853 (active)
c1ccc(CN2CCN(c3cc(-c4cccnc4)n[nH]3)CC2)cc1	0.805 ± 0.043	1.06 ± 0.096	1.21 ± 0.092	1.09 ± 0.051	1.37 ± 0.31	1.56 ± 0.59	0.98 (active)
CCCCN(CCCC)S(=O)(=O)c1ccc(N2CCCC2=O)c([N+](=O)[O-])c1	1.02 ± 0.12	1.07 ± 0.071	1 ± 0.062	0.975 ± 0.15	1.1 ± 0.13	1.13 ± 0.27	1 (active)
Cn1c(=O)[nH]c2nnc(-c3ccncc3)nc2c1=O	0.815 ± 0.07	0.872 ± 0.077	1.07 ± 0.12	0.935 ± 0.05	1.32 ± 0.15	1.47 ± 0.2	1.02 (active)
O=C(O)c1cccnc1C(=O)O	1.03 ± 0.087	1.04 ± 0.07	0.971 ± 0.022	0.941 ± 0.052	0.981 ± 0.12	0.867 ± 0.07	1 (active)
Clc1ccc(CN2CCN(CCn3ccnc3-c3ccccc3)CC2)cc1	0.584 ± 0.055	1.29 ± 0.12	1.37 ± 0.2	0.841 ± 0.042	1.27 ± 0.086	1.13 ± 0.22	0.993 (active)
O=C(CSc1ccc(F)cc1)N1CCn2nc3c(c2C1)CCC3	1.39 ± 0.087	1.01 ± 0.1	1.05 ± 0.056	1.03 ± 0.11	1.03 ± 0.064	1.03 ± 0.12	1 (active)
COCCOC(=O)C1=C(C)NC(=O)NC1c1cc(OC)c(OC)c(OC)c1 (centres undefined)	0.937 ± 0.064	1.02 ± 0.062	0.913 ± 0.069	0.956 ± 0.032	1.2 ± 0.15	1.08 ± 0.14	0.995 (active)
CC(C)NC(=O)CCn1c(=O)c2cc(Cl)ccc2n2c(SCc3ccc(F)cc3)nnc12	0.992 ± 0.077	1.01 ± 0.093	1.1 ± 0.06	1.02 ± 0.056	1.15 ± 0.19	1.41 ± 0.39	0.964 (active)
